These results are taken from ChEMBL document CHEMBL3988442, “University of Dundee, Small-Polar-MMV Screening Library” (2021).

Set-up in all cases: scale not given: direction of the effect not stated beside the values
Assay [1] addresses Protein translocase subunit SecA (Escherichia coli (strain K12)) (UniProt P10408). The assay can be described thus: Assay to Identify E. coli SecA ATPase Inhibitors. It counts as functional. The note with it: 30 µM.
For assay [2], the target named is T1, Ubiquitin-activating enzyme e1, putative (Leishmania donovani (strain BPK282A1)) (UniProt E9BSI1).
T1 sequence (whole entry): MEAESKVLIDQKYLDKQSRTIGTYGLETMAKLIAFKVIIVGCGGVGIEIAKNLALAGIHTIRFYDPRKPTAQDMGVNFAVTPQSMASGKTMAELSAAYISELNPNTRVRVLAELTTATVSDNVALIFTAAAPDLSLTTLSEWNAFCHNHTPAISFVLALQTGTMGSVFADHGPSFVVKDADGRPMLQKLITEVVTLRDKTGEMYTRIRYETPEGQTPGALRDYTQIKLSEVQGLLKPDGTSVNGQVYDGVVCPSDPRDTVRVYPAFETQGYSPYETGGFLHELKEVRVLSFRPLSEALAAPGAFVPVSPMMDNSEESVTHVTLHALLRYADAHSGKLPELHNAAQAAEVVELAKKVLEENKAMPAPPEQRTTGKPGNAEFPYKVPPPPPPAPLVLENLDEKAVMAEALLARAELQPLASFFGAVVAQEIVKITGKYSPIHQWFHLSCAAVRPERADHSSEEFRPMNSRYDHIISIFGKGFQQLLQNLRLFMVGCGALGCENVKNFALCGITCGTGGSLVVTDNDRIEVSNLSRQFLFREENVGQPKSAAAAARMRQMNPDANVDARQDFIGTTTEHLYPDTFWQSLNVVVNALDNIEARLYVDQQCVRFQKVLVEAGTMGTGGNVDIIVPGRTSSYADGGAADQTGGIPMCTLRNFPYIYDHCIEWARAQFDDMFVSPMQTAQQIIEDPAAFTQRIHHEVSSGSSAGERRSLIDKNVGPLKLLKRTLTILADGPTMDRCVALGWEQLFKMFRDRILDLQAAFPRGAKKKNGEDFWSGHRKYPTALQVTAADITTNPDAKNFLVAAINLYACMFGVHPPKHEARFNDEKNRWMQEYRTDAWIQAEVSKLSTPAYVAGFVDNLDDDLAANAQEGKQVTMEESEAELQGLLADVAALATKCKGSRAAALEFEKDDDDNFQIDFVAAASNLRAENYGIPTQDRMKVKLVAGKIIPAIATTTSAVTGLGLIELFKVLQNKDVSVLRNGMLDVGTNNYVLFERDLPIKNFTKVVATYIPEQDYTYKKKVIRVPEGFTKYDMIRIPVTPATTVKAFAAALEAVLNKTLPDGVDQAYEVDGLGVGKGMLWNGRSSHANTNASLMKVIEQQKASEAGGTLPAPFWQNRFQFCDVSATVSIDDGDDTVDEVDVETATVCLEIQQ
The assay can be described thus: Leishmania donovani Ubiquitin Activating Enzyme (LdE1). It counts as functional. Conditions: 30 µM.

Assay [3] concerns the target Sialic acid-binding Ig-like lectin 9 (Homo sapiens) (UniProt Q9Y336). The assay can be described thus: Hs-Siglec9 ALPHAscreen SOP 20170721. Conditions: 10 µM. For orientation: In Alpha technology, singlet oxygen from a donor bead excites a nearby acceptor bead.
A further assay concerns Trypanosoma cruzi. Nature of the assay: Trypanosoma cruzi phosphomannomutase and mannose-1-phosphate guanylyltransferase assay. It counts as functional. Conditions: 10 µM.
The target of assay [4] is T2, Arginase-2, mitochondrial (Homo sapiens) (UniProt P78540).
T2 sequence (whole entry): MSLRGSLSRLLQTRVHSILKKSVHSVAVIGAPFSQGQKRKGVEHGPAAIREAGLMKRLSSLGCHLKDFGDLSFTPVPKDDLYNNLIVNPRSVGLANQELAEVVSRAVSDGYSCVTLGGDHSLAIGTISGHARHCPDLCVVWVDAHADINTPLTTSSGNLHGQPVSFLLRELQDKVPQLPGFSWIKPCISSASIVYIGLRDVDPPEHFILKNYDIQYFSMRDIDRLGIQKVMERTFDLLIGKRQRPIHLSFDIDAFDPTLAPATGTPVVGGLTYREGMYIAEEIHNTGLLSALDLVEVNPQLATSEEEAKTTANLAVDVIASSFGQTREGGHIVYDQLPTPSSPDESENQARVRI
Nature of the assay: in vitro enzyme assay to detect the production of urea directly proportional to the activity of Arginase II. Note: in the data most compounds retested in dose-response had high values. Type of assay: functional.

Assay [5] deals with T3, Proteasome subunit beta (Trypanosoma cruzi) (UniProt O96673).
T3 sequence (whole entry): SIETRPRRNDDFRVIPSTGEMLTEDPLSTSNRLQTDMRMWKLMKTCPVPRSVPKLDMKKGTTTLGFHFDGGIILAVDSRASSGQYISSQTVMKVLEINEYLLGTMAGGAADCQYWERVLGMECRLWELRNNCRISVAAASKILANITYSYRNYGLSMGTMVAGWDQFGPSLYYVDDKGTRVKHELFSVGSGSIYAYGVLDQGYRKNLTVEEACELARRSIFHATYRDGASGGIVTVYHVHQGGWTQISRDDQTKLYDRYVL
Nature of the assay: Trypanosoma cruzi proteasome chymotrypsin-like activity (TcProtChymo) assay. Note: in the data most compounds retested in dose-response had high values. It counts as functional. Conditions: 9.37 µM.

The species entered for the next assay is Homo sapiens. Nature of the assay: To identify inhibition of the IFN signalling (Jak-Stat) pathway via expression of an eGFP reporter gene under the control of an IFN-stimulated response element (ISRE) containing MxA promoter. Type of assay: functional. Conditions: 30 µM. In general terms: Reporter assays use an easily measured gene product as a stand-in for the process of interest.

Assay [6] concerns the target T4, Tyrosyl-tRNA synthetase, putative (Trypanosoma cruzi (strain CL Brener)) (UniProt Q4DSP6).
T4 sequence (whole entry): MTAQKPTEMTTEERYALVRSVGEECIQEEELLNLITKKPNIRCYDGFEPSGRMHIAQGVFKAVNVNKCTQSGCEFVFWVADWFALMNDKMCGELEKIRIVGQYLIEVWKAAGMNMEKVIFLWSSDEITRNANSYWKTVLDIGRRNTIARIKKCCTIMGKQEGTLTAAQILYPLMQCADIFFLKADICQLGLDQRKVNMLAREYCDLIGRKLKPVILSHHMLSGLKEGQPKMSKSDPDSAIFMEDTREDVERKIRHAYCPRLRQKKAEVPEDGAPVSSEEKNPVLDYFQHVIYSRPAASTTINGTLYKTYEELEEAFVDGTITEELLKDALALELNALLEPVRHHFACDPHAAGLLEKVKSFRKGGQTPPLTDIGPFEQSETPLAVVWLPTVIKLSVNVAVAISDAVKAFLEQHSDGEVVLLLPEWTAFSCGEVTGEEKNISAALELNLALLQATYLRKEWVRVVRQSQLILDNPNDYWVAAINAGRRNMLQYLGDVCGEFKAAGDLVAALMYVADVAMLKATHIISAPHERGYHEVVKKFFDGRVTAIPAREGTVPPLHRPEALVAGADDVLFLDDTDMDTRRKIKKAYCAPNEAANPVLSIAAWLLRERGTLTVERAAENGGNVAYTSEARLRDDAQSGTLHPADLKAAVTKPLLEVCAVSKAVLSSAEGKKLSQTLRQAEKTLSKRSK
Nature of the assay: Trypanosoma cruzi tyrosyl tRNA synthetase (TcYRS) _High Tyrosine SOP. Note: in the data most compounds retested in dose-response had high values. Type of assay: functional. The note with it: 30 µM.

In assay [7] the target is T4, Tyrosyl-tRNA synthetase, putative (Trypanosoma cruzi (strain CL Brener)). Nature of the assay: Trypanosoma cruzi tyrosyl tRNA synthetase (TcYRS) SOP. It counts as functional. Conditions: 30 µM.
The target in assay [8] is Chromo domain-containing protein 1 (Saccharomyces cerevisiae (strain ATCC 204508 / S288c) (Baker's yeast)) (UniProt P32657). The assay can be described thus: ScCHD-1 Enzyme Inhibition Assay. Note: in the data most compounds retested in dose-response had high values. Type of assay: functional. The note with it: 30 µM.
Chain of Chromo domain-containing protein 1 (Saccharomyces cerevisiae (strain ATCC 204508 / S288c) (Baker's yeast)) (P32657 whole entry, the tested form may be a part): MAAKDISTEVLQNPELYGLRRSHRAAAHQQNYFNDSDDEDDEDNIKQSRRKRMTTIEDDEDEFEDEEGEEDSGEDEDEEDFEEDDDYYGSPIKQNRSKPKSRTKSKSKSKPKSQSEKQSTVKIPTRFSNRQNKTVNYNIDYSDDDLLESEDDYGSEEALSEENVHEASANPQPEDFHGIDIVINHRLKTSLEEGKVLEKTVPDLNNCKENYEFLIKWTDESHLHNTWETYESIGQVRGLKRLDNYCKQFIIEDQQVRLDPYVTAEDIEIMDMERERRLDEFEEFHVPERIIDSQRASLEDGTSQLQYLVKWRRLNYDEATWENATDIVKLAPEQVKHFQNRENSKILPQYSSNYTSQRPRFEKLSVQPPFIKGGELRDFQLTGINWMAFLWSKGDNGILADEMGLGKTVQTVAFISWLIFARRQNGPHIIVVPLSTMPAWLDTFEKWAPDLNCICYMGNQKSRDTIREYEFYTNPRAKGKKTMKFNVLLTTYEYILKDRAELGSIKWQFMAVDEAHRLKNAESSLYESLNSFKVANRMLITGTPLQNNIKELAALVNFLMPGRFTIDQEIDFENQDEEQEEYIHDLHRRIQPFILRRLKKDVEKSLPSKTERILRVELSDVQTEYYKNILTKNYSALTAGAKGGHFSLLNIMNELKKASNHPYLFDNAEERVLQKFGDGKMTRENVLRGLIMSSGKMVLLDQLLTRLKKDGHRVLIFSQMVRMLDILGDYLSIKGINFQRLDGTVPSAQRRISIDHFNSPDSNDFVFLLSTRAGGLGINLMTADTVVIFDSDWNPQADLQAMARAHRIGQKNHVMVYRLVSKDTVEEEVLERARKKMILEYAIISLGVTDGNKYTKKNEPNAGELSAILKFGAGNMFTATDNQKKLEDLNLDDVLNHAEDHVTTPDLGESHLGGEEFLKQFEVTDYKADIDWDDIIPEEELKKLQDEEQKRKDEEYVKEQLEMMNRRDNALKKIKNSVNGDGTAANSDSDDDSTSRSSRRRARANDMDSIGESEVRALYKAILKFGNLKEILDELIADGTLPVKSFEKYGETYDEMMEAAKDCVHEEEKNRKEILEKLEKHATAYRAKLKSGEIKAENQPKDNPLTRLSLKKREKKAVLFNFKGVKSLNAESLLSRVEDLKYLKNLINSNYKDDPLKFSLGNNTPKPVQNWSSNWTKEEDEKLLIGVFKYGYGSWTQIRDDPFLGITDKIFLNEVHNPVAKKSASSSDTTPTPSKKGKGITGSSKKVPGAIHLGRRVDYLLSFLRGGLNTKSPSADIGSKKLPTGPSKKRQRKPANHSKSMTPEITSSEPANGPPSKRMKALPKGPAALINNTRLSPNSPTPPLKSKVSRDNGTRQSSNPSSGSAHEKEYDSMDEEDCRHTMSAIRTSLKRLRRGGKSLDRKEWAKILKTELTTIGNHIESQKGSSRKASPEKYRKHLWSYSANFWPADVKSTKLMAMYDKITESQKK
The target in assay [9] is AMP-activated protein kinase, AMPK (Homo sapiens) (UniProt P54646+O43741+P54619+Q9UGJ0+Q9Y478+Q13131+Q9UGI9). The assay can be described thus: AMP-dependent Kinase enzyme assay. An in vitro enzyme assay that detects ADP turnover that is directly proportional to AMPK activity. This uses naive AMPK that is activated during the assay with MK-8722. It counts as functional. The note with it: 30 µM.

Another assay has as its system N/A. Nature of the assay: Trypanosoma cruzi proteasome luciferase counter-screen. The note with it: 9.37 µM. It counts as functional.

Values joined by “and” are separate entries in the source; they are usually repeats but may differ in a detail not shown here. Identical values can stand only once. For some assays here: Measured potencies and affinities stand elsewhere.

Chain of Protein translocase subunit SecA (Escherichia coli (strain K12)) (P10408 whole entry): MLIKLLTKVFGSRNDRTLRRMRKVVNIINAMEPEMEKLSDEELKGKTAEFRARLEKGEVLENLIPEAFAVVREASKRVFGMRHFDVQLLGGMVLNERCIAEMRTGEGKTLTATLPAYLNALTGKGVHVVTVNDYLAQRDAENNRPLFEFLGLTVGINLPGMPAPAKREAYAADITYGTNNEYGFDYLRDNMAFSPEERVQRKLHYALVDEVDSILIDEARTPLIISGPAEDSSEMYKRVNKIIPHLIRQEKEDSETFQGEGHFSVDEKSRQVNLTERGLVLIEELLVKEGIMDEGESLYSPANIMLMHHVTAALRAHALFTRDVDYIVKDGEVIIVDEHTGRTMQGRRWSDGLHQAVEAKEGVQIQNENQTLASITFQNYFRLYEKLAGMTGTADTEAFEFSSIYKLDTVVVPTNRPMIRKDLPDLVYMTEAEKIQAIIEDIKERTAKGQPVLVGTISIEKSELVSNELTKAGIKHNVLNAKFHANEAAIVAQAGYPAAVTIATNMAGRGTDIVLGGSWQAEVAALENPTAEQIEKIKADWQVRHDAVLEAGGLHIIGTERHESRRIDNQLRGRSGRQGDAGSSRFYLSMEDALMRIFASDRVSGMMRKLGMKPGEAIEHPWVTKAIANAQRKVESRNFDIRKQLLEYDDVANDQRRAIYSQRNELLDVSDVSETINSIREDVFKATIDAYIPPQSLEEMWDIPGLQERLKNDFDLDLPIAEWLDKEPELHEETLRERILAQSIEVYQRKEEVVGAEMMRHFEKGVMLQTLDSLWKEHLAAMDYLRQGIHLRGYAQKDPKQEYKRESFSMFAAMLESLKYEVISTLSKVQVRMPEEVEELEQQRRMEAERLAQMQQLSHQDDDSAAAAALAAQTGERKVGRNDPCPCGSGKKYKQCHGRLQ
Chain of Sialic acid-binding Ig-like lectin 9 (Homo sapiens) (Q9Y336 whole entry): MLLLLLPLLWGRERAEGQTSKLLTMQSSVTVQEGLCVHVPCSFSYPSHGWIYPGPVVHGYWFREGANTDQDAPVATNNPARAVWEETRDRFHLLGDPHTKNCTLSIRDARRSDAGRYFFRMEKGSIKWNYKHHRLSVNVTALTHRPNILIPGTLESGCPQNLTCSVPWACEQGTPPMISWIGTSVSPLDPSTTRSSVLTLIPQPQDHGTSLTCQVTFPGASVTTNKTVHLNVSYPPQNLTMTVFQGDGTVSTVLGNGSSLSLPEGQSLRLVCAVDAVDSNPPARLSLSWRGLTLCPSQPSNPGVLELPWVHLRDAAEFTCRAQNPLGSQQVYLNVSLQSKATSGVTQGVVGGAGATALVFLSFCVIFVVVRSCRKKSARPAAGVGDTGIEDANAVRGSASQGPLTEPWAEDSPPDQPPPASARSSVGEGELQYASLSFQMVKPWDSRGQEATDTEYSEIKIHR

Consider `Cc1ccc(C)c(C(C(=O)O)N2CCCN(Cc3ccccn3)CC2)c1` (centres undefined), for which the Percent Effect is -6.39% in assay [1]; 5.41% in assay [2]; 1.19% in assay [3]; -2.23% in the assay with Trypanosoma cruzi; 0.54% in assay [4] (30 µM); 4.54% in assay [4] (33.3 µM). Moreover, the Percent Effect in assay [5] was 16.3%; in the assay listed under Homo sapiens it was 23.2%; in [6], 6.92%; in assay [7] it was 14.6%; in assay [8] it was -4.84%.
With `Nc1nc(CCC(=O)N2CCOC(CC3CCCCC3)C2)cs1` (centres undefined), the Percent Effect in [1] was -7.43%; in assay [2] it was 0%; in [3], 6.25%; in the assay with Trypanosoma cruzi, 11.3%; in assay [4] (30 µM), 3.78%; in [4] (33.3 µM) it was -2.45%. For the same molecule, the Percent Effect in [5] amounted to 3.25%; in the assay filed under Homo sapiens it was 10.9%; in assay [6], 9.04%; in assay [7], 19.5%; in assay [8], 5.38%.
In the case of `CN(Cc1ccccc1Br)C(=O)Cn1nc(-c2ccc(F)cc2)oc1=O`, the Percent Effect in assay [1] is 2.65%; in assay [2], -5.26%; in assay [9], 0.817%; in [3], -11.8%; in the assay on Trypanosoma cruzi, -6.33%; in assay [4] (33.3 µM) it was 10.7%. The Percent Effect in assay [5] is 10.8%; in the assay filed under Homo sapiens it was 10%; in [6], -24.5%; in assay [7], -28.6%; in assay [8] it was -1.2%.
`Cc1nccn1-c1cccc(C2CCCN(C3CCCCC3)C2)n1` (centres undefined): the Percent Effect in assay [1] was -7.63%; in assay [2] it was -4.05%; in [9] it was 3.56%; in [3] it was -0.877%; with Trypanosoma cruzi, 2.17%; in assay [4] (33.3 µM), 4.41%. Also, the Percent Effect in assay [5] was 14.8%; in the assay filed under Homo sapiens, 2.91%; in assay [6] it was 22.6%; in assay [7], 27.3%; in assay [8] it was -10.9%.
Regarding `CN(CCNC(=O)c1scnc1Cl)c1ccccc1`, the Percent Effect was -1.49% in assay [1]; 10.7% in [2]; -1.26% in assay [3]; -8.23% in the assay on Trypanosoma cruzi; 3.99% in assay [4] (33.3 µM); 19.9% in assay [5]. The Percent Effect is 20% in the assay filed under Homo sapiens, 1.58% in assay [6], 10.3% in [7] and -6.98% in [8].
On to `CN(C)c1ccc(CN(CCCn2ccnc2)Cc2c[nH]cn2)cc1`, for which the Percent Effect in assay [1] is -6.31%; in [2], 17.6%; in [9] it was -10.4%; in assay [3], 5.43%; in the assay with Trypanosoma cruzi, 3.16%; in assay [4] (33.3 µM), -6.26%. The Percent Effect is 12.5% in [5]; 8.69% in the assay listed under Homo sapiens; 8.6% in assay [6]; 19.5% in [7]; -30.5% in assay [8].
Turning to `COCc1noc(-c2ccc(N3CCCCC3CO)nc2)n1` (centres undefined), the Percent Effect in [1] is -2.04%; in assay [2], -5.41%; in [3], 7.35%; in the assay on Trypanosoma cruzi it was -0.485%; in assay [4] (33.3 µM), 6.64%; in assay [5], 62% and 48.5% and 57.3%. For the same molecule, the Percent Effect with N/A was 26.9%; in the assay filed under Homo sapiens it was 2.19%; in [6], 0.532%; in assay [7], 0%; in assay [8], -0.226%.
`COc1ccc2c(c1)OCC(CNC(=O)c1ccc(=O)n(C)c1)C2` (centres undefined): the Percent Effect is -9.07% in [1]; -2.7% in [2]; 20.7% in assay [3]; 5.72% in the assay with Trypanosoma cruzi; -5.95% in assay [4] (30 µM); 17.8% in [4] (33.3 µM). The Percent Effect in [5] was 12.5%; in the assay listed under Homo sapiens, 9.66%; in assay [6], 4.79%; in assay [7] it was 9.76%; in [8], 0.784%.
In the case of `Cc1nc(C)n(CC2CCCN2Cc2nc(N)c3ccccc3n2)n1` (centres undefined), the Percent Effect in assay [1] was -1.49%; in assay [2] it was 21.3%; in assay [3] it was -3.38%; in the assay with Trypanosoma cruzi, 3.81%; in [4] (33.3 µM), -3.1%; in assay [5] it was 16.4% and 18.4% and 30.6%. Besides, the Percent Effect with N/A is 8.36% and 7.38%; in the assay filed under Homo sapiens, 8.71%; in assay [6] it was 6.84%; in assay [7], 15.4%; in [8], -17.8%.
Consider `Cc1nc(N)sc1C(=O)N1CCCC(c2nccn2CCCN(C)C)C1` (centres undefined), for which the Percent Effect is -5.86% in [1]; 10.8% in assay [2]; 10.2% in assay [3]; 7.47% in the assay on Trypanosoma cruzi; 9.19% in assay [4] (30 µM); -3.15% in [4] (33.3 µM). The Percent Effect is 13.2% in assay [5]; 7.55% in the assay listed under Homo sapiens; 11.2% in assay [6]; 9.76% in [7]; 95.1% in [8].
Regarding `Cc1ccccc1S(=O)(=O)N1CCCCC1c1ccn[nH]1` (centres undefined), the Percent Effect in assay [1] was 1.53%; in [2], 9.33%; in assay [3] it was -8.62%; with Trypanosoma cruzi it was -7.5%; in assay [4] (33.3 µM), 0.443%; in assay [5] it was 13.3%. Further, the Percent Effect is 19.3% in the assay filed under Homo sapiens, 0% in assay [6], 7.5% in assay [7] and -21.7% in assay [8].
